Compound activity: PubChem, The Scripps Research Institute Molecular Screening Center
TEAD-YAP block: TEAD-YAP interaction inhibition, primary screen, TEAD-YAP interaction inhibitor project, luminescence, HEK-TIYL cells; TEAD-Gal4/YAP UAS-luciferase luminescence; 1.4% of 640,000 active; AID 1259422, 2018; inhibition, % at 9.12 µM; in the data active = inhibition above about 32%;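 also: 0% = median of test compound wells and 100% = reference inhibitor wells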
GPR151 activ: activators of human GPR151, primary screen, cell-based, PathHunter beta-arrestin, luminescence; PathHunter beta-arrestin GPR151 cells; AID 1508602, 2020; activation, % at 11.2 µM; 1% of 650,000 active; in the data active = activation above about 4.9%;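 also: 0% = median of compound wells and 100% = cells with positive control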
MITF primary: MITF inhibitors, primary screen, biochemical, AlphaScreen, human | Microphthalmia-associated transcription factor (Homo sapiens), O75030 | AlphaScreen MITF homodimerization, bead proximity signal | inhibition, % at 2.6 µM | 0.91% of 650,000 active | AID 1259374, 2018; in the data active = inhibition above about 50%;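 also: 0% = vehicle wells with protein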
FBW7 act: FBW7 E3 ligase activators, primary screen, biochemical, AlphaScreen, human | AlphaScreen FBW7–phospho-cyclin E peptide binding, activator screen | F-box/WD repeat-containing protein 7 (Homo sapiens), Q969H0 | normalized activity (activation), % at 26.1 µM | 0.13% of 650,000 active; in the data active = normalized activity above about 1.9%;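 also: purified mutant Fbw7 with reduced substrate affinity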
GPR151 conf act: GPR151 activators, triplicate retest, confirmation, cell-based, PathHunter beta-arrestin, luminescence | activation, % at 11.2 µM | shares compounds with GPR151 activ | AID 1508609, 2020 | 6,700 tested, under 10 active | GPR151 PathHunter beta-arrestin cells, 90 min; % of EA-reagent control over plate median;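 active = mean percent activation across replicates above the confirmation screen cutoff of 4.91%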
GPR119 ag: GPR119 activators in beta-arrestin cells, counter-screen for GPR151 activator project, cell-based, PathHunter beta-arrestin, luminescence, triplicate | 90 min; 0 = compound-well median, 100 = enzyme-acceptor control | AID 1508611, 2020 | activation, % at 11.2 µM | 0.3% of 6,700 active | shares compounds with GPR151 activ;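 active = mean percent activation in the counterscreen above 29.09%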;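 also: counterscreen on off-target GPR119 to flag nonselective hits from the GPR151 activator screen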
Target sequence (Q8TDV5 whole entry, looked up): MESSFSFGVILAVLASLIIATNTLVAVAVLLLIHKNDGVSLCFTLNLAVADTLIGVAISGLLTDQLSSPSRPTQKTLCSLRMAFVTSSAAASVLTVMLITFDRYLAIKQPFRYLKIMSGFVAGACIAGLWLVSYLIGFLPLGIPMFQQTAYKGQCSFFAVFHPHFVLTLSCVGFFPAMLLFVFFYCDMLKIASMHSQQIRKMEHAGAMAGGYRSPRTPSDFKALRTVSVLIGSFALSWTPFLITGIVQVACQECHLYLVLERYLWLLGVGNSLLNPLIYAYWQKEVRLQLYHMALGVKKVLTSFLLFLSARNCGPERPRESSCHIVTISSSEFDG
Numbers without * were called inactive; x = no result shown. In the library only some 3.4% were active in any assay of this set; here they are far more common.

SMILES	TEAD-YAP block	GPR151 activ	MITF primary	FBW7 act	GPR151 conf act	GPR119 ag
O=c1nc2s/c(=C/c3cccs3)c(=O)n2nc1Cc1ccc(F)cc1	12	5.0*	8	-2	0	-5
O=C(c1ccc2ccccc2n1)N1CCOCC1	7	5.4*	7	0	0	-5
CCOc1ccc(NC(=O)CC2SC(=O)NC2=O)cc1 (stereo unspecified)	6	0	-4	0	x	x
NC(=O)/C(=C/c1cccc([N+](=O)[O-])c1)NC(=O)c1ccco1	-1	6.8*	-6	0	1	-4
O=C(/C=C/c1ccccc1)ON1C(=O)CCC1=O	-1	2	4	0	x	x
CCOC(=O)c1c(NC(=O)c2cccc(OC)c2)sc2c1CCC(CC)C2 (stereo unspecified)	-4	-1	-1	0	x	x
Oc1ccc(/C=N/NC(=S)NC2CCCCC2)c(O)c1	-29	1	27	-1	x	x
COC(=O)c1ccc(Cn2cnc3c(nnn3-c3cc(C)cc(C)c3)c2=O)o1	-3	5.0*	-14	0	0	1
CC(=O)c1cccc(NC(=S)NC(=O)C2CCCCC2)c1	-11	1	17	0	x	x
CCOc1ccc(C2=NC(c3ccc(OC)cc3)NC(c3ccccc3O)C2)cc1 (stereo unspecified)	-60	6.4*	4	0	0	-11
CC1CCN(C(=O)[C@H]2C[C@@H](c3ccc(F)cc3)NS(=O)(=O)N2C)CC1	3	1	-3	0	x	x
CCCCn1c(C)nc2c(sc3nc4c(cc32)COC(C)(C)C4)c1=O	-34	9.0*	20	0	1	1
CCN(CC)c1ccc(C2C(C(=O)OCCOc3ccccc3)=C(C)NC3=C2C(=O)CC(C)(C)C3)cc1 (stereo unspecified)	6	0	-1	0	x	x
Clc1nc(NCCN2CCOCC2)c2ncn(-c3ccsc3)c2n1	8	4	-6	0	x	x
COc1ccc(-n2c(=S)[nH]c3cc(C(=O)Nc4ccc(C)c(Cl)c4)ccc3c2=O)cc1	4	1	2	0	x	x
COC(=O)c1cccn2cc(-c3ccc(F)cc3)nc12	-10	4.9*	1	0	-1	-6
Cc1c(C(=O)Nc2cc(Sc3ccc(F)cc3)cc([N+](=O)[O-])c2)sc2ncn(Cc3ccccc3F)c(=O)c12	5	5.1*	19	0	2	12
COc1ccc(C2CC(C(F)(F)F)n3nc(C(=O)Nc4cccc(C(F)(F)F)c4)cc3N2)cc1 (stereo unspecified)	0	0	-6	0	x	x
C=CCN(c1ccc(C(=O)OCC)cc1)S(C)(=O)=O	-6	4.9*	1	0	0	-3
CNC(=O)/C(=C/c1cccc([N+](=O)[O-])c1)NC(=O)c1ccc(C(C)(C)C)cc1	1	6.0*	3	0	0	-3
CCOC(=O)c1c(NC(=O)COc2c(C)cc(Cl)cc2Cl)sc2c1CCCC2	0	0	-5	0	x	x
COc1ccccc1N1CCN(C(=O)CSc2nc(N)cc(=O)[nH]2)CC1	13	-1	12	0	x	x
Cc1cc(C)cc(-n2nnc3c(=O)n(Cc4ccc(Cl)c(Cl)c4)cnc32)c1	4	-1	15	0	x	x
COc1ccc(C2CC(C(F)(F)F)n3nc(C(=O)Nc4cccc(O)c4)cc3N2)cc1 (stereo unspecified)	2	5.8*	14	0	0	12
NC(=O)c1ccc(NC(=O)Cn2cc(S(=O)(=O)Cc3ccccc3)c3ccccc32)cc1	-4	0	7	0	x	x
SMILES	TEAD-YAP block	GPR151 activ	MITF primary	FBW7 act	GPR151 conf act	GPR119 ag
CCCNC(=O)Cn1cnc2c(nnn2-c2cc(C)cc(C)c2)c1=O	9	7.0*	0	0	0	-1
CCCCN(CC)c1cnn(-c2ccccc2)c(=O)c1N	-5	9.2*	13	0	0	-1
CC(C)(C)NC(=O)Cn1cc(S(=O)(=O)Cc2ccccc2)c2ccccc21	-11	8.3*	1	0	0	-3
CC(C)(C)NC(=O)Cn1cc(S(=O)(=O)Cc2ccc(F)cc2)c2ccccc21	5	5.3*	12	0	1	4
CC(C)(C)n1nc2c(c1NC(=O)CC1CCCCC1)CSC2	2	2	-17	0	x	x
O=C(OCc1ccccc1)/C(=C/c1cccc([N+](=O)[O-])c1)NC(=O)c1ccco1	-5	0	4	0	x	x
CCOc1ccc(NC2SC(=O)NC2=O)cc1 (stereo unspecified)	9	5.0*	-2	0	-1	-9
CCOc1ccc(NC(=O)COc2ccc(C3C(C#N)=C(N)Oc4n[nH]c(C)c43)cc2)cc1 (stereo unspecified)	-7	0	-2	0	x	x
CC(=O)Oc1ccc(/C=c2/sc3nc(=O)c(Cc4ccc(F)cc4)nn3c2=O)cc1	11	1	-1	0	x	x
COc1ccccc1N1CCN(C(=O)CSc2nc3ccccc3[nH]2)CC1	9	6.0*	10	0	0	2
CCOc1cc(C)c(S(=O)(=O)N2CCCC2)cc1C	-5	6.7*	-32	0	0	-3
CCOC(=O)c1c(NC(=O)COc2c(F)c(F)cc(F)c2F)sc2c1CCCC2	8	5.0*	13	1	1	9
CCOC(=O)c1c(NC(=O)C2C3C=CC(C3)C2C(=O)O)sc2c1CCCCC2 (stereo unspecified)	16	5.5*	5	0	0	-7
C/C(N)=C(/C#N)C(=O)COC(=O)c1ccccc1I	4	-2	15	1	x	x
O=C(Nc1ccc(F)cc1F)C(=O)N1CCCCC1	-33	7.1*	-10	0	1	3
O=C1CC(c2ccc(S(=O)(=O)NCCc3ccc(Cl)cc3)cc2)CN1 (stereo unspecified)	8	0	13	0	x	x
COc1ccc(NC(=O)COc2ccc(C3C(C#N)=C(N)Oc4n[nH]c(C)c43)cc2)cc1 (stereo unspecified)	-7	10.0*	10	0	1	-8
CCn1c(Sc2ccc([N+](=O)[O-])cc2C=O)nnc1-c1ccncc1	19	1	-5	0	x	x
CCOc1cc(C)c(S(=O)(=O)N2CC(C)OC(C)C2)cc1C (stereo unspecified)	-3	1	13	0	x	x
CCOC(=O)c1ccc(N(Cc2ccccc2)S(C)(=O)=O)cc1	8	1	13	0	x	x
